This is an account of results in PubChem BioAssay.

Assay [1] is described as follows: inhibitors of TNFa-induced NFkB p65 translocation, primary screen, imaging, HUVEC, MLSMR starter and 10KST1 sets (AID 438;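 active means inhibition above 20% together with a positive visual image hit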;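 further: compound added about 3h40 before a 20 min TNFalpha stimulation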;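 on inhibition: signal is the nuclear over cytoplasmic p65 intensity ratio per well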). The following applies: HUVEC TNFa-induced p65 nuclear translocation; cell count: measured here: nuclei count (cytotoxicity indicator), at 2.08 µM; inhibition: at 2 µM, stronger effect = higher value, 0% TNFa-plus-vehicle, 100% no-TNFa wells.
Assay [2] can be described thus: inhibitors of mutant huntingtin aggregation, primary screen, imaging, exon1htt(103Q)mCFP cells, high-content imaging (AID 483;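 active means visual image review flags a hit and inhibition of aggregation exceeds 20%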;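 further: compound exposure lasted 3 days before fixation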;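 on nuclei count: percent of the per-plate median nuclei count of sample wells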). As to conditions: exon1htt(103Q)mCFP cell line, aggregate imaging, at 2 µM; inhibition of aggregation: stronger effect = higher value; nuclei count: measured here: cell count, toxicity.
The nature of assay [3]: inhibitors of E-selectin induction by TNFa, primary screen, imaging, HUVEC, immunofluorescence, MLSMR starter and 10KST1 sets (AID 487;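 active means visually confirmed hit in the image check and inhibition above 20%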;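 on inhibition: signal is fraction of cell area covered by stained E-selectin grains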;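 on nuclei count: 100% = median nuclei count of all wells on the same plate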). As to conditions: HUVEC TNFalpha-induced E-selectin immunofluorescence imaging, at 2 µM; inhibition: stronger effect = higher value; nuclei count: measured here: cell number, toxicity.
Assay [4] deals with Voltage-gated potassium channel subunit beta-2 (Rattus norvegicus) (UniProt P62483). Briefly: KvBeta enzyme negative modulators, primary screen, biochemical, NADPH fluorescence (AID 622;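 active means fluorescence slope higher than the sample average by over 3 SD, cut at about -0.22 in these data, passing the limit was not always enough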;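 further: slope of raw intensity against log time taken from 70 to 1610 s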). As to conditions: recombinant KvBeta, 4-cyanobenzaldehyde reduction, at 10 µM, stronger effect = higher value.
Assay [5] has the same target. The assay can be described thus: KvBeta positive modulators, primary screen, biochemical, NADPH fluorescence (AID 623;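 active means NADPH fluorescence slope more negative than the mean of all samples by about 3 SD, 99.7% confidence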;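 further: fluorescence intensity change per second fitted from 20 to 320 s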). As to conditions: Recombinant KvBeta, NADPH fluorescence decrease slope, 10 min; at 10 µM; stronger effect = lower value.
Assay [6] addresses Alpha-2C adrenergic receptor (Homo sapiens) (UniProt P18825). Briefly: modulators of alpha2C/GIRK thallium flux, primary screen, cell-based, HEK293 alpha2C/GIRK1/2 (AID 624;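 active means fluorescence slope after compound addition differing from the mean of all screened samples at 99.7% confidence, in either direction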;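 further: slope of fluorescence ratio to pre-addition baseline per second over 15 to 24 s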). The following applies: thallium flux BTC fluorescence, at 10 µM, actives lie on both sides.
Assay [7] can be described thus: inhibitors of Sendai virus-induced IRF3 signaling, primary screen, TLR/RLR signaling modifier project, cell-based, Sendai virus stimulus, luciferase, 10K MLSCN set (AID 602276;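 active means inhibition at or above 50% at 10 µM; inactive means inhibition below 50%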;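 further: firefly luciferase from ISG56 promoter only with Renilla not read in this screen; 0% = Sendai virus plus DMSO and 100% = medium plus DMSO without virus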). As to conditions: HEK293 RL24 IRF3 luciferase reporter, at 10 µM, stronger effect = higher value.
The nature of assay [8]: inhibitors of poly I:C-induced TLR3 signaling, primary screen, cell-based, poly I:C stimulus, luciferase, 10K MLSCN set (AID 602277). The following applies: HEK293-TLR3 RL24 IRF3 luciferase reporter, at 10 µM, stronger effect = higher value. For orientation: Reporter assays use an easily measured gene product as a stand-in for the process of interest.

The source made the active and inactive calls.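 How the source made its calls, unless noted: active means inhibition of the reporter signal at or above 50%; inactive means inhibition below 50%.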

Chain of Alpha-2C adrenergic receptor (Homo sapiens) (P18825 whole entry, looked up): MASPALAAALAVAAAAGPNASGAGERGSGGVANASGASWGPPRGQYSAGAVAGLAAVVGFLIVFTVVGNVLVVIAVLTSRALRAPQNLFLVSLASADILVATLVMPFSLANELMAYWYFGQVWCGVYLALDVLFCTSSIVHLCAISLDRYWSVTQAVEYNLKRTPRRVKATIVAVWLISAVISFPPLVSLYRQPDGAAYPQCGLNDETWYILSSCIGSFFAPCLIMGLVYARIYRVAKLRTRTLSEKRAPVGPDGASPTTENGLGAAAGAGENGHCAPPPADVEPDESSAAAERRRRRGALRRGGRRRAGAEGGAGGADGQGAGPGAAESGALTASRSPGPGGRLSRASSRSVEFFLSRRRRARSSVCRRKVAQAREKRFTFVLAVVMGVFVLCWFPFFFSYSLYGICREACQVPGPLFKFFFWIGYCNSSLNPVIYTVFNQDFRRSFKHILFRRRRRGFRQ
Chain of Voltage-gated potassium channel subunit beta-2 (Rattus norvegicus) (P62483 whole entry, looked up): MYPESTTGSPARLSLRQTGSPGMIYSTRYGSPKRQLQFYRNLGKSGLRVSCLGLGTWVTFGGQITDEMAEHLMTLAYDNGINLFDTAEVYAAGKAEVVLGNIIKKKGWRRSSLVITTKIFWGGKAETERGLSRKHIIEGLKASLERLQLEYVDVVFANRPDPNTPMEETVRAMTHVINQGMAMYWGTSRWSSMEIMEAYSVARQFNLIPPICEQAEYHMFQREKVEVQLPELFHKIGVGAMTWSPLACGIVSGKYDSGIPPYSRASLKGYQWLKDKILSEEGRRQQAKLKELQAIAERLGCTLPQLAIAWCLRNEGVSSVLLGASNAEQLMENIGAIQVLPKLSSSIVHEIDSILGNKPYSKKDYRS

One may read the inhibition as the relative decrease from the control value, in per cent. With `O=C(CCN1C(=O)C2C3C=CC(C3)C2C1=O)N1CCN(c2ccccc2Cl)CC1` (centres undefined), the cell count in assay [1] worked out at 776. The inhibition in assay [1] was -18.1% (inactive); in assay [3] it was 2.5% (inactive); in assay [7], 10.7% (inactive); in assay [8], 11.9% (inactive). Also, the inhibition of aggregation in assay [2] was -5% (inactive). The nuclei count in assay [2] is 123%; in assay [3] it was 107%. Also, in assay [4], the fluorescence slope was -0.399 (inactive). The NADPH fluorescence slope in assay [5] is -4.7e-05 (inactive). For the same molecule, the slope in assay [6] is 0.00465 (inactive).
As for `O=C(O)C1C2C=CC3(CN(C4CCCC4)C(=O)C13)O2` (centres undefined), the cell count in assay [1] worked out at 521. The inhibition in assay [1] was -3.4% (inactive); in assay [3], -23.3% (inactive); in assay [7] it was 12.5% (inactive); in assay [8] it was 38% (inactive). Also, the inhibition of aggregation in assay [2] is 24.1% (inactive). For the same molecule, the figures for the nuclei count in assay [2] and in assay [3] were 69.2% and 97.3%, respectively. The fluorescence slope in assay [4] was -0.546 (inactive). Further, in assay [5], the NADPH fluorescence slope is -1.2e-05 (inactive). The slope in assay [6] is 0.00708 (inactive).
Regarding `O=C(CN1C(=O)c2ccccc2S1(=O)=O)NCc1ccccn1`, the cell count in assay [1] is 643. For the same molecule, the inhibition in assay [1] is 0% (inactive); in assay [3], 5% (inactive); in assay [7], 13.6% (inactive); in assay [8], 26.2% (inactive). Further, the inhibition of aggregation in assay [2] is -6.2% (inactive). Moreover, the nuclei count in assay [2] stood at 90.1%; in assay [3], 119%. The fluorescence slope in assay [4] was -0.61 (inactive). Further, the NADPH fluorescence slope in assay [5] is 4e-06 (inactive). The slope in assay [6] is 0.00685 (inactive).
Turning to `Cn1c(=O)c2[nH]c(NCC3CCCO3)nc2n(-c2ccccc2)c1=O` (centres undefined), the cell count in assay [1] amounted to 359. For the same molecule, the inhibition was -0.4% (inactive) in assay [1], -80% (inactive) in assay [3], 14% (inactive) in assay [7] and 32.3% (inactive) in assay [8]. In addition, in assay [2], the inhibition of aggregation is -11.4% (inactive). Also, the results for the nuclei count in assay [2] and in assay [3] were 108% and 116%, respectively. Moreover, in assay [4], the fluorescence slope is -0.407 (inactive). In assay [5], the NADPH fluorescence slope is -7.1e-05 (inactive). In addition, the slope in assay [6] is 0.00463 (inactive).
Regarding `Cc1nn(-c2ccccc2)c(C)c1/C=N/O`, the cell count in assay [1] was 739. For the same molecule, the inhibition was -3.9% (inactive) in assay [1], 25% (inactive) in assay [3], -8.9% (inactive) in assay [7] and -14.8% (inactive) in assay [8]. The inhibition of aggregation in assay [2] was -3.1% (inactive). The nuclei count was found to be 93.7% in assay [2] and 94.2% in assay [3]. Further, the fluorescence slope in assay [4] was -0.446 (inactive). Besides, the NADPH fluorescence slope in assay [5] was 2.9e-05 (inactive). In assay [6], the slope is 0.00603 (inactive).
With `CN(C)C(=O)N1CCCC(C(=O)NCc2ccccc2)C1` (centres undefined), the cell count in assay [1] was found to be 606. The inhibition in assay [1] was -3.9% (inactive); in assay [3], -50.4% (inactive); in assay [7] it was 40.6% (inactive); in assay [8] it was 25.4% (inactive). Besides, the inhibition of aggregation in assay [2] is -1.5% (inactive). Besides, the figures for the nuclei count in assay [2] and in assay [3] were 84% and 112%, respectively. The fluorescence slope in assay [4] was -0.341 (inactive). The NADPH fluorescence slope in assay [5] is -2.4e-05 (inactive). In addition, in assay [6], the slope is 0.00548 (inactive).
`COc1ccc(C)cc1S(=O)(=O)N(CC(=O)O)c1ccccc1`: the cell count in assay [1] came to 343. The inhibition in assay [1] was 8.1% (inactive); in assay [3] it was -90.2% (inactive); in assay [7], 34.7% (inactive); in assay [8], 21% (inactive). The inhibition of aggregation in assay [2] is -8% (inactive). Besides, the nuclei count is 91.3% in assay [2] and 144% in assay [3]. Further, the fluorescence slope in assay [4] is -0.454 (inactive). Besides, the NADPH fluorescence slope in assay [5] is 7.5e-06 (inactive). The slope in assay [6] was 0.00642 (inactive).
Regarding `Cc1cccc2cc(C#N)c(SCCN3CCCCC3)nc12`, the cell count in assay [1] was found to be 413. For the same molecule, the inhibition in assay [1] is -7.1% (inactive); in assay [3], -46.6% (inactive); in assay [7], 13.4% (inactive); in assay [8], 99% (active). Also, the inhibition of aggregation in assay [2] was -42.5% (inactive). Moreover, the nuclei count in assay [2] and in assay [3] was 108% throughout. Moreover, the fluorescence slope in assay [4] is -0.334 (inactive). Besides, in assay [5], the NADPH fluorescence slope is -4.3e-05 (inactive). Also, in assay [6], the slope was 0.00498 (inactive).
`Cc1ccc(C)c(C(=O)CC2(O)C(=O)Nc3ccccc32)c1` (centres undefined): the cell count in assay [1] was 602. Further, the inhibition was -11% (inactive) in assay [1], -108% (inactive) in assay [3], 3.23% (inactive) in assay [7] and -1.7% (inactive) in assay [8]. Besides, in assay [2], the inhibition of aggregation is 23.6% (inactive). Moreover, the nuclei count amounted to 62.9% in assay [2] and 126% in assay [3]. Besides, in assay [4], the fluorescence slope is -0.416 (inactive). For the same molecule, the NADPH fluorescence slope in assay [5] was -3.2e-05 (inactive). Moreover, the slope in assay [6] was 0.00493 (inactive).
Take `O=C(CSc1nnc(C2CC2)n1Cc1ccccc1)c1ccc(S(=O)(=O)N2CCOCC2)cc1`: the cell count in assay [1] is 426. Also, the inhibition is 15.8% (inactive) in assay [1], -55.3% (inactive) in assay [3], 13.7% (inactive) in assay [7] and 24% (inactive) in assay [8]. In assay [2], the inhibition of aggregation was 1.1% (inactive). Also, the figures for the nuclei count in assay [2] and in assay [3] were 96.7% and 112%, respectively. For the same molecule, the fluorescence slope in assay [4] was -0.412 (inactive). The NADPH fluorescence slope in assay [5] is -0.000138 (inactive). In assay [6], the slope was 0.00543 (inactive).
As to `Cc1ccccc1Nc1cc2ccccc2c(=O)[nH]1`, the cell count in assay [1] worked out at 481. In addition, the inhibition in assay [1] is -12.2% (inactive); in assay [3] it was -35% (inactive); in assay [7] it was -7.13% (inactive); in assay [8] it was 20.8% (inactive). Further, the inhibition of aggregation in assay [2] is -19.5% (inactive). In addition, the nuclei count is 102% in assay [2] and 98.8% in assay [3]. The fluorescence slope in assay [4] was -0.17 (inactive). Also, the NADPH fluorescence slope in assay [5] is 1.6e-05 (inactive). The slope in assay [6] is 0.00385 (inactive).
With `COc1ccc(-c2[nH]nc3c2C(c2ccncc2)C(C#N)=C(N)O3)cc1` (centres undefined), the cell count in assay [1] came to 441. Moreover, the inhibition in assay [1] is 6% (inactive); in assay [3], -6.7% (inactive); in assay [7], 6.11% (inactive); in assay [8], 99% (active). Further, the inhibition of aggregation in assay [2] was 2.5% (inactive). The nuclei count was 113% in assay [2] and 100% in assay [3]. Moreover, in assay [4], the fluorescence slope was -0.31 (inactive). Moreover, the NADPH fluorescence slope in assay [5] is -4.4e-05 (inactive). The slope in assay [6] was 0.00483 (inactive).
Turning to `Cc1ccnc(SCCn2c(N3CCN(Cc4ccccc4)CC3)nc3c2c(=O)[nH]c(=O)n3C)n1`, the cell count in assay [1] stood at 665. Further, the inhibition in assay [1] is -22.3% (inactive); in assay [3] it was -36.7% (inactive); in assay [7], -0.348% (inactive); in assay [8], 0.626% (inactive). Also, in assay [2], the inhibition of aggregation was 0.8% (inactive). For the same molecule, the nuclei count worked out at 120% in assay [2] and 96.2% in assay [3]. Besides, the fluorescence slope in assay [4] is -0.542 (inactive). Moreover, in assay [5], the NADPH fluorescence slope is -3.1e-05 (inactive). Further, in assay [6], the slope was 0.00641 (inactive).
With `c1ccc(C2(Cn3ccc4ccccc43)OCCO2)cc1`, in assay [1], the cell count was determined as 311. Also, the inhibition in assay [1] is -13% (inactive); in assay [3] it was -115% (inactive); in assay [7], 4.02% (inactive); in assay [8], 12% (inactive). Further, in assay [2], the inhibition of aggregation was -6% (inactive). The nuclei count in assay [2] amounted to 109%; in assay [3] it was 123%. Moreover, the fluorescence slope in assay [4] is -0.482 (inactive). For the same molecule, the NADPH fluorescence slope in assay [5] is 2.6e-06 (inactive). For the same molecule, the slope in assay [6] was 0.00648 (inactive).
